# Screening data from PubChem BioAssay.
# Cdc25B inh = human M-phase inducer phosphatase 2 inhibition. recombinant Cdc25B, OMFP fluorescence Ex485/Em525. inhibition, %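 (compounds tested at 10 µM final in the well)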. P30305. hit rate 0.1% among 65,000; in the data active means inhibition above about 50%
# WNV NS2B-NS3 inh = inhibitors of West Nile virus NS2B-NS3 protease; P06935; WNV NS2B-NS3 protease, fluorogenic substrate Ex360/Em465; stronger effect = lower value; z-score (test concentration not listed); hit rate 0.18% among 65,000; in the data active means z-score below about -3
# Target sequence (P06935 1371-1501 limits assumed): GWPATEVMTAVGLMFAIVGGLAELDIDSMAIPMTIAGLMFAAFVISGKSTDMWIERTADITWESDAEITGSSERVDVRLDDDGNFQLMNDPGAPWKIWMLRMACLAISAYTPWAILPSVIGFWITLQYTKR
# Target sequence (P06935 1502-1679 limits assumed): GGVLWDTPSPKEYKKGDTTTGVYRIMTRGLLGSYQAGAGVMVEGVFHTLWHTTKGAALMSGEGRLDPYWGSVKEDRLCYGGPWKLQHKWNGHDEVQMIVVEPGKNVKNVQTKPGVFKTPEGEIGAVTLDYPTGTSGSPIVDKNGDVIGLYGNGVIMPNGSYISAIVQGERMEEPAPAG
# Hsp90 inh = displaces geldanamycin probe from tumor Hsp90 | P07900 | NCI-N417 lysate Hsp90, Cy3B-geldanamycin FP displacement | inhibition, % at 30 µM | hit rate 0.35% among 64,000 | AID 429;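 active means inhibition above 50%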;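 further: 0% = tracer plus lysate wells and 100% = tracer alone without lysate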
# MKP-1 inh = inhibitors of human MKP-1 phosphatase; P28562; recombinant MKP-1, OMFP hydrolysis fluorescence; inhibition, %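 (compounds tested at a single concentration somewhere between 10 and 100 µM)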; hit rate 0.15% among 65,000; AID 374;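 active means inhibition above about 50%, limit read from the data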;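 further: 0% = DMSO max control wells and 100% = wells with enzyme stopped by NaOH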
# MMP13 inh = blocks human MMP13 activity | AID 570 | MMP-13 fTHP FRET cleavage, Mca fluorescence | hit rate 0.07% among 65,000 | inhibition, % at 4 µM;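 active means inhibition above the mean of compound-free control plate wells plus 3 SD, cut at about 14% in these data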;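 further: 0% = DMSO wells and 100% = wells with reference MMP-13 inhibitor after basal subtraction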
# mHtt clearance = mutant huntingtin protein clearance; HeLa Exon1htt(103Q)mCFP, aggregate imaging; zero = plate's median compound well; hit rate 0.42% among 47,000; inhibition, % at 1.5 µM;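 active means inhibition of aggregate fluorescence above about 70%, also judged a hit by eye on the cell image, limit read from the data, passing the limit was not always enough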;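 further: cells exposed to compound for three days before fixation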
# Redox H2O2 0p5DTT = counter-screen for Cdc25B probes: redox cycling H2O2 in 0.5 mM DTT; shares compounds with Cdc25B inh; cell-free redox cycling H2O2 generation; EC50, µM; hit rate 50% among 30; AID 682; in the data active means EC50 below about 30 µM
# Redox 1 DTT = redox cycling H2O2 generation, Cdc25B counter-screen; shares compounds with Cdc25B inh; 30 tested, under 10 active; AID 683; cell-free redox cycling H2O2 generation, 1 mM DTT; EC50, µM; in the data active means EC50 below about 50 µM
# Redox H2O2 = counter-screen for MKP-1 and MKP-3 probes: redox cycling H2O2 generation | shares compounds with MKP-1 inh | DTT, phenol red/HRP | EC50, µM | 60 tested, under 10 active; call rule not given here
# * = called active by the depositor; . = no result shown. Compounds with a hit are over-represented: about 0.89% of the library has one in this group of screens.
SMILES,Cdc25B inh,WNV NS2B-NS3 inh,Hsp90 inh,MKP-1 inh,MMP13 inh,mHtt clearance,others
N[C@@H](Cn1ccc(=O)[nH]c1=O)C(=O)O,.,.,2,.,.,.,
N#CC(C#N)=Cc1ccc(O)c(O)c1,.,.,63*,.,.,.,
O=C(NC1(C(F)(F)F)Oc2ccc(Cl)cc2O1)N1CCC2(CC1)OCCO2 (stereo not given),-7,1.2,64*,3,5,.,
CN1CCC23CCCC[C@H]2C1Cc1ccc(O)cc13 (stereo not given in full),.,.,-4,.,.,.,
N[C@@H](Cn1cc(I)c(=O)[nH]c1=O)C(=O)O,.,.,3,.,.,.,
CCN(CC)C(=O)c1ccc(NC(=O)Cn2nc(C)c3ccccc3c2=O)cc1,71*,1.6,-4,0,4,.,
CN(C)[C@@H]1C(=O)C(C(N)=O)=C(O)[C@@]2(O)C(=O)C3=C(O)c4c(O)ccc(Cl)c4[C@@](C)(O)C3C[C@@H]12 (stereo not given in full),-17,0.33,-1,-15,3,.,
CCN1C[C@]2(C)CC[C@H](O)[C@@]34C5C[C@@H]6[C@@H](OC)C[C@@](O)(C5[C@H]6O)[C@@H](CC23)C14 (stereo not given in full),.,.,-4,.,.,.,
C[C@H]1CCCC(=O)CCCCCc2cc(O)cc(O)c2C(=O)O1,-18,0.2,88*,-16,1,.,
COc1cc(C=C(C#N)C#N)cc(O)c1O,.,.,69*,.,.,.,
Cn1ncnc2c(=O)n(C)c(=O)nc1-2,102*,-0.47,91*,101*,5,.,Redox H2O2 0p5DTT=1.2*;Redox 1 DTT=3.2*;Redox H2O2=11*
COP(=O)(OC)C(O)C(Cl)(Cl)Cl (stereo not given),-15,-3.4*,1,-10,2,.,
C[C@]12CC[C@H]3[C@@H](CCC4C[C@H](O)CC[C@@]43C)[C@@H]1CC[C@@H]2O (stereo not given in full),.,.,-2,.,.,.,
O=C1NC(=O)C(CCc2ccncc2)(C2CCCCC2)C(=O)N1,8,0.2,0,-19,52*,.,
CC(O)C(C)OC(=O)[C@@H]1C[C@@H]2c3cccc4c3c(cn4C(C)C)C[C@H]2N(C)C1 (stereo not given in full),.,.,-1,.,.,.,
c1ccc2sc(C3(N4CCCCC4)CCCCC3)cc2c1,.,.,-2,.,.,.,
CC(C)(C)c1cc(C=C(C#N)C#N)cc(C(C)(C)C)c1O,.,.,5,.,.,.,
COc1ccc(N2CCN(C(CNC(=O)Oc3ccccc3)c3cccnc3)CC2)cc1 (stereo not given),12,-7.2*,-1,9,-6,21,
CCCCCCCCCCCCCC(=O)O[C@@H]1[C@@H](C)[C@@]2(O)[C@@H](C=C(CO)C[C@@]3(O)C(=O)C(C)=C[C@@H]23)C2C(C)(C)[C@@]21OC(C)=O (stereo not given in full),.,.,-2,.,.,.,
CCN(CC)C(=O)c1ccc(NC(=O)CSc2nnnn2-c2cc(OC)ccc2OC)cc1,5,0.4,2,9,6,22,
CCNCC1(c2ccc(OC)c(OC)c2)CCCC1,1,-4.8*,1,-24,0,.,
CN(C)[C@@H]1C(=O)C(C(N)=O)=C(O)[C@@]2(O)C(=O)C3=C(O)c4c(O)cccc4[C@@](C)(O)[C@H]3C[C@@H]12,10,0.62,72*,15,1,.,
CCn1c(=O)n(CC(=O)N2CCC3(CC2)OCCO3)c(=O)c2ccccc21,53*,-0.33,-3,1,2,14,
O=C1NC(=O)C(CCc2ccncc2)(Cc2ccc3c(c2)OCO3)C(=O)N1CCc1ccccc1 (stereo not given),.,.,.,.,.,48,
N#CC(=Cc1ccc(O)c(O)c1)C(N)=S,.,.,52*,.,.,.,
